We go through 20 compounds from PubChem BioAssay (NCATS).

Experiment [1] in a line: qHTS Assay for Lipid Storage Modulators (AID 1519; calls by dose curve; on activity change, negative = inhibition: on the % scale 0 is the no-effect control and ±100 the full control effect). As to conditions: Drosophila S3 cells, BODIPY lipid droplet/cell ratio, laser cytometry, cells loaded with oleic acid; for activity change, negative = inhibition: at 57.5 µM (top of the series). An outline of the steps: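 Cells seeded at 5,000 per well were treated with compounds over a concentration series and loaded with oleic acid (400 uM, as added). Lipid droplet fluorescence (488 nm excitation, 500-530 nm channel) was read by laser-scanning cytometry and normalized to 20 uM Triacsin C.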
In general terms: qHTS replaces the single test concentration by a dilution series.

Experiment [2] addresses DNA repair nuclease/redox regulator APEX1 (Homo sapiens) (UniProt P27695). Put plainly: qHTS Validation Assay for Inhibitors of the Human Apurinic/apyrimidinic Endonuclease 1 (APE1) (AID 1705; further: potency means the concentration at half of the fitted maximal effect;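 on activity change, negative = inhibition: TAMRA fluorescence gain over two minutes as APE1 cuts a quenched THF abasic duplex; on the % scale 0 is the no-effect control and ±100 the full control effect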). An outline of the steps: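 Fluorogenic double-stranded THF abasic-site substrate (5'-TAMRA/3'-BHQ-2), 50 nM final. Enzyme preincubated with compound 15 min at room temperature, then substrate added. Kinetic fluorescence (ex 525/em 598 nm) read three times at 60 s intervals; activity taken as third-minus-first read difference.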

Experiment [3] can be described thus: Counterscreen for APE1 Inhibitors: Fluorescent Dye Displacement Validation Assay (AID 1707).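 Further: plate controls were ThO with dsDNA and no compound for no effect and ThO without dsDNA for full effect.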 An outline of the steps: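 Assay buffer: Tris-HCl pH7.5 with 50mM NaCl, 2 mM MgCl2, 0.01% Tween-20. Dye 250 nM, duplex 50 nM final. Readout: decrease in ThO endpoint fluorescence, 480 nm excitation, 540 nm emission.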
The target of experiment [4] is Endonuclease 4 (Escherichia coli (strain K12)) (UniProt P0A6C1). As to the kind of experiment: Counterscreen for APE1 Inhibitors: qHTS Validation Assay for Inhibitors of Endonuclease IV (AID 1708). Further: on the % scale 0 is the no-effect control and ±100 the full control effect. An outline of the steps:
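Concentration-response counterscreen run identically to the APE1 assay: 15 min room-temperature preincubation of 2 nM enzyme with compound, reaction started with 50 nM quenched abasic DNA, progress taken from kinetic fluorescence.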
On the technique in general: Counterscreens check selectivity or assay interference.

A short description of experiment [5]: qHTS for differential inhibitors of proliferation of Plasmodium falciparum line 7G8 (AID 1815).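 Further: parasite growth measured after three days of incubation.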 Further: potency means the concentration at half of the fitted maximal effect.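 On activity change, negative = inhibition: plate controls were vehicle wells for no effect and reference inhibitor wells for full effect.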
A short description of experiment [6]: qHTS for differential inhibitors of proliferation of Plasmodium falciparum line 3D7 (AID 1876). Further: potency means the concentration at half of the fitted maximal effect.
For experiment [7], the target named is Alpha-galactosidase A (Homo sapiens) (UniProt P06280). Put plainly: Counterscreen for Glucocerebrosidase Inhibitors: qHTS Assay for Human alpha-Galactosidase at pH 4.5 (AID 992). Further: 0% is about no effect. An outline of the steps: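 Concentration-response curves (0.7 nM to 77 uM final) were modeled with the Hill equation to give AC50. Reactions: 2 nM enzyme, 80 uM fluorogenic alpha-galactoside, pH 4.5 citric acid buffer, 20 min, room temperature.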

Experiment [8] concerns the target alpha-glucosidase (Oryza sativa, rice) (UniProt Q653V4). As to the kind of experiment: Counterscreen for Glucocerebrosidase Inhibitors: qHTS Assay for Rice alpha-Glucosidase at pH 5.0 (AID 997).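 Further: 0% = full activity with enzyme and -100% = basal without enzyme.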 An outline of the steps: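 Rice alpha-glucosidase (4 nM final) with 400 uM 4-methylumbelliferyl-alpha-D-glucopyranoside in citrate buffer pH 5.0, 20 min at room temperature, stopped at pH 10; fluorescence 365/440 nm, compounds 0.7 nM–77 uM, AC50 from Hill fits.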

Experiment [9] can be described thus: qHTS for differential inhibitors of proliferation of Plasmodium falciparum line GB4 (AID 1816).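 Further: parasite growth measured after 72 h incubation.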 Further: potency means the concentration at half of the fitted maximal effect.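 On activity change, negative = inhibition: 0% = vehicle DMSO and -100% = reference inhibitor.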 As to conditions: Potency: Plasmodium falciparum GB4 proliferation inhibition.
Where [10] appears, read: measured here: cell count channel max response.
[11] abbreviates: measured here: lipid channel max response.

Records with an inconclusive call do not appear. Active and inactive are the calls of the source. Unless noted, the call rests on the fitted dose curve; in most records, active means well fitted curve in the direction sought with a large enough effect; inconclusive means small, poorly fitted or top-dose-only effect, or another doubt; inactive means no such curve, though single readings can be large; an effect the other way counts as inactive or inconclusive.

Sequence of Alpha-galactosidase A (Homo sapiens) (P06280 whole entry, looked up): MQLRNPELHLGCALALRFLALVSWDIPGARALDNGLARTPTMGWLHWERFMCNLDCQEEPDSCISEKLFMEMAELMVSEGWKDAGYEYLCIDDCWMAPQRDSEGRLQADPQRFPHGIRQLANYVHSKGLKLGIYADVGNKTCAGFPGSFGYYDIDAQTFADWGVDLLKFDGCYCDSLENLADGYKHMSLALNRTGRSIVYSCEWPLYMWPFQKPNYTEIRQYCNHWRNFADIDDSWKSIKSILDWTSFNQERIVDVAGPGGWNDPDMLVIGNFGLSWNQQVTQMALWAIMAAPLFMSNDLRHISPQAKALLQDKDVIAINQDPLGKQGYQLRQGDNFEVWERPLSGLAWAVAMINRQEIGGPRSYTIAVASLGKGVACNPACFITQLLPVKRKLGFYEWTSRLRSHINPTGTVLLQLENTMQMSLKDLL
Sequence of DNA repair nuclease/redox regulator APEX1 (Homo sapiens) (P27695 whole entry, looked up): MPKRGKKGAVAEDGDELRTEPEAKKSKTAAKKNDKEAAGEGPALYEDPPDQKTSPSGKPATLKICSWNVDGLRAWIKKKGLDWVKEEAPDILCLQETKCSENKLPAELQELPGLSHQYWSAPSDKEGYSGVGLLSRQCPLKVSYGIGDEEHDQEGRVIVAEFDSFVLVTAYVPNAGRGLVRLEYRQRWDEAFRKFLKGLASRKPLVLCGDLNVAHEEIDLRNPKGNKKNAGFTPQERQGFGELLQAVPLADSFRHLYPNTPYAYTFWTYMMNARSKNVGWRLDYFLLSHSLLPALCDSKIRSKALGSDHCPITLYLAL

As for `OC[C@H]1O[C@@H](n2cnc3cncnc32)[C@H](O)[C@@H]1O`, the activity change, negative = inhibition in [1] is -4.73% (inactive). Besides, the values for the max response in experiment [1] (setting [10]) and in [1] (setting [11]) were 0.328% and -1.94%, respectively. The Potency entry in experiment [2], in experiment [3], in experiment [4] and in experiment [5] was “inactive” each time. In [6], the Potency was 5.01 µM (active).

In the case of `NC(=O)CNCCC(c1ccccc1)c1ccccc1`, the result in [7] and in [8] was inactive. For the same compound, the activity change, negative = inhibition in experiment [1] is 0.71% (inactive). Besides, the results for the max response in experiment [1] (setting [10]) and in [1] (setting [11]) were -14.5% and -14.2%, respectively. Besides, the Potency result in [3] and in experiment [4] was “inactive” in each case. Moreover, the Potency in [5] is 4.47 µM (active).

For `CCN1C(=O)C=CC1=O`, the result in experiment [7] and in [8] was inactive. Besides, the activity change, negative = inhibition in experiment [1] is 0.136% (inactive). In addition, the max response in [1] (setting [10]) is -19.7%; in experiment [1] (setting [11]), -18.9%. In addition, the Potency entry in [2], in experiment [3], in [4], in experiment [5], in [9] and in [6] was “inactive” each time.

In the case of `Cc1ccccc1/C=C/C1=NCCN1`, the Potency entry in [2] and in experiment [3] was “inactive” in each case. Also, the figures for the Potency in [5] and in experiment [9] were 8.91 µM (active) and 11.2 µM (active), respectively.

As to `NC(=O)c1cc[n+](CC2=C(C(=O)O)N3C(=O)[C@@H](NC(=O)[C@@H](c4ccccc4)S(=O)(=O)[O-])[C@H]3SC2)cc1`, the Potency in [2] was 14.1 µM (active). Also, the Potency result in experiment [3], in [5], in experiment [9] and in experiment [6] was “inactive” each time.

In the case of `O=C1Nc2ccc(I)cc2/C1=C/c1cc(Br)c(O)c(Br)c1`, the call in experiment [7] and in experiment [8] was inactive. For the same compound, the Potency result in [3] and in [4] was “inactive” in each case. In addition, the values for the Potency in experiment [5], in [9] and in experiment [6] were 8.91 µM (active), 14.1 µM (active) and 14.1 µM (active), respectively.

Turning to `COc1ccc2c(c1)c(CC(=O)O)c(C)n2C(=O)c1ccccc1`, the outcome in experiment [7] and in [8] was inactive. The Potency result in experiment [2], in experiment [3], in experiment [4], in experiment [5], in [9] and in [6] was “inactive” each time.

Consider `CCn1c(=O)[nH]c2cc(Cl)c(Cl)cc21`, for which the call in experiment [7] and in experiment [8] was inactive. Further, the Potency entry in experiment [2], in experiment [3], in experiment [5], in experiment [9] and in experiment [6] was “inactive” in each case.

Take `COc1ccccc1N1CCN(CCN(C(=O)c2ccc(F)cc2)c2ccccn2)CC1`: the compound was called inactive in experiment [7] and in [8]. The Potency result in [2], in [3] and in [4] was “inactive” each time.

As to `CC(=O)[C@H]1CCC2C3CC=C4C[C@@H](OS(=O)(=O)O)CC[C@]4(C)C3CC[C@@]21C` (stereo partly drawn), the Potency entry in experiment [2], in experiment [3], in [4], in experiment [5], in experiment [9] and in [6] was “inactive” each time.

Consider `O=C1OC(=O)C2C3CCC(O3)C12` (stereo not drawn), for which the Potency entry in experiment [3], in experiment [4], in experiment [5] and in experiment [6] was “inactive” in each case.

As for `CCCCCCCCCCCCCCSCC(=O)O`, the call in experiment [7] and in [8] was inactive. Besides, the Potency entry in experiment [3], in experiment [5], in experiment [9] and in experiment [6] was “inactive” in each case.

Consider `CC(C)(C)c1cc(/C=C(\C#N)C(N)=S)cc(C(C)(C)C)c1O`, for which the call in [7] and in [8] was inactive. Moreover, the Potency result in [3] and in experiment [4] was “inactive” throughout. Besides, the Potency in experiment [5] was 7.94 µM (active); in experiment [9], 7.94 µM (active); in experiment [6] it was 4.47 µM (active).

For the compound `COc1ccc(NC(=O)c2ccc(-c3ccc(-c4noc(C)n4)cc3C)cc2)cc1N1CCN(C)CC1`, the compound was called inactive in experiment [7] and in experiment [8]. Moreover, the Potency entry in experiment [2], in experiment [3] and in experiment [4] was “inactive” throughout. For the same compound, the values for the Potency in experiment [5], in experiment [9] and in experiment [6] were 4.47 µM (active), 3.98 µM (active) and 2.82 µM (active), respectively.

As to `N#CC(=C(\N)Sc1ccccc1N)/C(C#N)=C(/N)Sc1ccccc1N`, the Potency entry in [2], in experiment [3] and in [4] was “inactive” in each case. Further, the Potency is 2.51 µM (active) in experiment [5], 4.47 µM (active) in experiment [9] and 3.98 µM (active) in [6].

`Nc1ncnc2c1c(-c1ccc(Oc3ccccc3)cc1)cn2C1CCCC1`: the result in experiment [7] and in [8] was inactive. Besides, the Potency result in experiment [3] was “inactive”. For the same compound, the Potency was 4.47 µM (active) in [5], 2.51 µM (active) in experiment [9] and 10 µM (active) in [6].

On to `Nc1nc2ccc(Cl)cc2c2nc(-c3ccco3)nn12`, for which the compound was called inactive in experiment [7] and in [8]. Moreover, the Potency entry in experiment [2], in experiment [3] and in experiment [4] was “inactive” in each case.

With `NCC(O)C1CCCCCCC1` (stereo not drawn), the Potency entry in experiment [3], in [4] and in experiment [6] was “inactive” each time. Also, the Potency in [5] is 12.6 µM (active); in experiment [9] it was 5.62 µM (active).

On to `CCCC(=O)NCCc1c2n(c3ccc(OC)cc13)CCCc1ccccc1-2`, for which the result in experiment [7] and in experiment [8] was inactive. Besides, the Potency entry in [2] and in [3] was “inactive” in each case. In addition, the Potency in experiment [5] is 3.55 µM (active); in experiment [9], 11.2 µM (active).

As for `O=c1oc(Cl)c(Cl)c2ccccc12`, the result in experiment [7] and in [8] was inactive. Further, the Potency entry in experiment [2], in [3], in experiment [9] and in experiment [6] was “inactive” throughout.
